A selection: hits, their analogues and other compounds. The true share with any hit is near 10%.
PLK1 PBD inh: qHTS for Inhibitors of PLK1-PDB (polo-like kinase 1 - polo-box domain): Primary Screen; Serine/threonine-protein kinase PLK1 (Homo sapiens), P53350; Plk1 PBD binding of FITC phosphopeptide, fluorescence polarization; Potency, µM, usual class: inhibitors; hit rate 2.8% among 360,000; AID 720504, 2013; also: series mostly up to about 57 µM; nearly all actives have a fitted effect of over 65% in size
G9a inh: qHTS Assay for Inhibitors of Histone Lysine Methyltransferase G9a; Histone-lysine N-methyltransferase EHMT2 (Homo sapiens), Q96KQ7; G9a H3K9 monomethylation, AlphaScreen, 2 h; Potency, µM (top dose mostly 102 µM), hits mostly inhibitors; hit rate 8.8% among 350,000; AID 504332, 2011; also: nearly all actives have a fitted effect of over 75% in size
Target sequence (Q96KQ7 913-1193 limits assumed): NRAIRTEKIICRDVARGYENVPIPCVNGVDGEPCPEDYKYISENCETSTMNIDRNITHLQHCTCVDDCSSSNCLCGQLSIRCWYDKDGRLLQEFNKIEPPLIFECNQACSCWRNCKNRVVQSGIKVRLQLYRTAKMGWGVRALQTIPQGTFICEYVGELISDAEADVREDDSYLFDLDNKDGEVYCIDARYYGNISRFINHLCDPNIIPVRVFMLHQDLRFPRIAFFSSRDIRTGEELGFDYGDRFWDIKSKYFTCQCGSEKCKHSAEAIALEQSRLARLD
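AlphaScreen read-out: biotin-H3K9 peptide (500 nM) methylation by 20 nM enzyme with 20 uM SAM, 2 h at room temperature after 15 min compound preincubation; anti-monomethyl H3K9 antibody plus donor/acceptor beads, 10 min dark.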
Sfp PPTase inh: qHTS Assay for Inhibitors of Bacillus subtilis Sfp phosphopantetheinyl transferase (PPTase); 4'-phosphopantetheinyl transferase ffp (Bacillus subtilis), Q9F4F7; Biochemical Sfp PPTase activity, qHTS; Potency, µM, hits mostly inhibitors; hit rate 3.5% among 310,000;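 also: the enzyme is Sfp with the accession as filed and its product quenches rhodamine fluorescence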
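Compounds were incubated with enzyme (final 15 nM) for 15 min at room temperature before substrate addition started the reaction. Fluorescence at 525 nm excitation, 598 nm emission was recorded immediately and after 30 minutes.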
CCT chaperon mod: High-Throughput Screening for Modulators of Cytosolic Chaperonin Activity; activity change, % (no concentration beside the values), hits read low; hit rate 0.3% among 360,000; purified chaperonin ATPase assay, HTRF ADP detection, 30 min; in the data active = activity change below about -30%
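Enzyme 40 or 20 nM (batch-dependent) in Tris pH 7.4/KCl/MgCl2/DTT; cpd 76 uM single point; ATP 10 uM; 30 min 37 °C; Transcreener ADP HTRF detection, 30 min RT; ratio 665/615.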
VDR inh: Inhibitors of the vitamin D receptor (VDR): qHTS; VDR-SRC2-3 peptide fluorescence polarization, 2 h; Potency, µM, usual class: inhibitors; hit rate 0.93% among 400,000
Target sequence (P11473 whole entry, looked up): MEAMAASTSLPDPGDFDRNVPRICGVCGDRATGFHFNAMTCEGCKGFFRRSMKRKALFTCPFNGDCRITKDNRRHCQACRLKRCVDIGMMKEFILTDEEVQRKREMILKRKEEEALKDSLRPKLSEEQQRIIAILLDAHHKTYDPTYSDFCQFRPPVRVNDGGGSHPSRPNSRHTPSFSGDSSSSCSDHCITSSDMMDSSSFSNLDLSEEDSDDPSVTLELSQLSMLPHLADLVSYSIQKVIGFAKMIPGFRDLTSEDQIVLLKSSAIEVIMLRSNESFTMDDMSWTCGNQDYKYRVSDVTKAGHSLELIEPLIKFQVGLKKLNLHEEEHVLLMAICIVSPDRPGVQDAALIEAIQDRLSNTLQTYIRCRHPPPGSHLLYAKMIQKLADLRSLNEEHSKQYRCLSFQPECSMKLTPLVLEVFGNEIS
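Measured by FP: displacement of SRC2-3 coactivator peptide from VDR by library compounds, following a two-hour ambient incubation.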
MmCpn inh: Inhibitors of TCP-1 ring complex (TRiC) of Methanococcus maripaludis (MmCpn): qHTS. Chaperonin Mm-Cpn (Methanococcus maripaludis). purified Mm-Cpn ATPase, ADP Transcreener TR-FRET. Potency, µM (highest dose often 76.9 µM), usual class: inhibitors. hit rate 0.031% among 330,000. AID 504842, 2011; also: nearly all actives have a fitted effect of over 80% in size
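ATPase read-out: TR-FRET ADP immunoassay (anti-ADP Eu cryptate vs ADP-d2), ex 320 nm, em 590/665 nm; signal drops as ADP forms. Enzyme 25 nM, ATP 10 uM, 30 min at 37°C after 10 min compound preincubation.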
A number is an active result; n = inactive; u = inconclusive; x = no result shown; ! = not active in a repeat; [ ] = dose if it differs, or a comment. Unless noted, calls follow the shape of the dose curve; as a rule, active = well fitted curve in the direction sought with a large enough effect; inconclusive = small, poorly fitted or top-dose-only effect, or another doubt; inactive = no such curve, though single readings can be large; an effect the other way counts as inactive or inconclusive.

SMILES	PLK1 PBD inh	G9a inh	Sfp PPTase inh	CCT chaperon mod	VDR inh	MmCpn inh
O=C(N/N=C1/C[C@@H](O)[C@@H](O)[C@@H]2[C@@H]3C(=O)N(Cc4ccc5c(c4)OCO5)C(=O)[C@H]3CC[C@H]12)OCc1ccccc1	x	x	n	x	x	x
CCOC(=O)c1c(S(=O)(=O)N2CCCC(C(=O)Nc3cccc(Cl)c3)C2)c(C)n(C)c1C (configuration not stated)	x	n	x	x	n	x
COc1cccc(C(=O)Nc2ccc(Cl)c(-c3nc4ccccc4[nH]3)c2)c1	x	n	x	x	n	x
NNCCc1ccccc1	n	19µM!	n	n	n	n
Cc1cccc(-c2cc(C(=O)NCc3ccccn3)c3ccccc3n2)c1	n	n	n	n	n	n
C=CCNC(=O)CSc1nnc(-c2ccccc2Cl)n1-c1c(C)n(C)n(-c2ccccc2)c1=O	n	n[12.7 µM]	n	n	n	n
Cc1nonc1CN(C)C(=O)CC1C(=O)NCCN1Cc1c(F)cccc1Cl (configuration not stated)	n	n	u	n	n	n
N#CC(=C(O)CN1CCN(c2ccccc2F)CC1)c1nc(-c2ccccc2)cs1	n	x	x	n	n	x
CCCc1cc(-c2n[nH]c(=S)n2CC(C)C)cs1	n	2µM	n	n	n	n
CC(=O)N1CCCC1c1nc2ccccc2n1Cc1c(F)cccc1Cl (configuration not stated)	x	n	x	x	n	x
COc1ccc(CCN(C)Cc2c(O)ccc3ccccc23)cc1OC	21µM	8.9µM	n	n	u	n
CCN(CC)c1ccc2cc(-c3nc4ccccc4[nH]3)c(=O)oc2c1	26.7µM	n	n	n	n	n
COc1ccc(-c2ccc(N(C)C)cc2)cc1C1C2C=CCCC2(C)C(=O)N1Cc1ccccc1 (configuration not stated)	x	x	u	x	n	x
N#C/C(=C\c1cccnc1)C(=O)Nc1ccccc1	n	n	n	n	u	n
CCOC(=O)Cc1csc(NC(=O)c2cc(=O)c3ccccc3o2)n1	n	n	n	n	n	n
Cc1ccc(C(=O)Nc2cccc(C(F)(F)F)c2)cc1NC(=O)c1csc(-c2ccncc2)n1	n	n	20µM	n	n	n
CCc1ccc(NC(=O)CSc2nc3c(sc4ccccc43)c(=O)n2CCCOC)cc1	x	n	x	x	n	x
CCN(CC)S(=O)(=O)c1ccc(N2CCCC2)c(NC(=O)c2ccncc2)c1	n	32µM	n	n	n	n
CCCCc1nnc(NC(=O)c2nc3nccc(C)n3n2)s1	n	u	n	n	n	n
c1csc(-c2nnc(N3CCOCC3)c3ccccc23)c1	n	39.8µM	n	n	n	n
Cc1ccc(-n2c([C@@H]3C[C@H]3c3ccccc3)n[nH]c2=S)cc1	n	0.501µM	u	n	n	n
COc1ccc(S(=O)(=O)N(CC(=O)N2CCN(c3ccccc3OC)CC2)c2ccccc2)cc1	n	u	n	n	n	n
CN(c1ccc(-c2csc(NC(=O)CCCc3nc4ccccc4c(=O)[nH]3)n2)cc1)S(C)(=O)=O	n	x	x	n	x	x
CCN(CC)CCOc1ccc(Br)cc1	n	12.6µM	n	n	n	n
CCOC(=O)c1nc(S(C)(=O)=O)ncc1Cl	21.2µM	u	n	n	56.2µM	n
SMILES	PLK1 PBD inh	G9a inh	Sfp PPTase inh	CCT chaperon mod	VDR inh	MmCpn inh
COc1cccc(NC(=O)c2cn(C3CCCCC3)c(=O)c3c2c2ccccc2n3C)c1	x	n	x	x	n	x
COc1ccc(CNC(=O)CN(C(=O)c2ccc(CN3CCOCC3)o2)C2CCCC2)cc1	n	3.5µM	n	n	n	n
CCc1nc(SCC(=O)c2ccc3c(c2)OCCO3)c2ccccc2n1	n	8.9µM	50µM	n	u	n
C=CCNCC(=O)Nc1sc2c(c1C(=O)Nc1ccc(OC)cc1OC)CCC2	n	x	u	n	n	n
CN(C)c1ccc2c(c1)Sc1cc(N(C)C)ccc1N2C(=O)c1ccccc1	n	10µM	n	n	n	n
COc1ccc(Cl)cc1NC(=O)c1ccoc1C	n	n[12.7 µM]	n	n	n	n
CCOC(=O)C(=CNNc1c(C)csc1C(=O)OC)C(=O)OCC	n	8.9µM	n	n	n	n
Cc1nnc(-c2ccc(N3CCCCCC3)c([N+](=O)[O-])c2)o1	n	45µM	n	n	n	n
COc1ccc(N=Nc2cc(C)c(O)c(CN3CCCCC3)c2)cc1	n	11.2µM	n	n	n	n
O=[N+]([O-])c1cc(-c2ccn[nH]2)ccc1Cl	n	n	n	n	n	n
COCCCNCCOc1ccc(C(C)(C)c2ccccc2)cc1	n	20µM	n	n	n	n
CCN1C(=O)N/C(=C/c2cc(C)n(Cc3ccccc3)c2C)C1=O	n	n	n	n	n	n
CCOC(=O)c1c(NC(=O)CSc2cccc[n+]2[O-])sc(C(=O)Nc2ccccc2)c1C	n	45µM	u	n	n	n
NC(=O)CSCc1nc2ccccc2s1	u	u	56µM	n	n	n
CCc1nn(C)c(N)c1C	n	n	n	n	n	n
Cc1cc(Cl)ccc1NC(=O)Cn1nnc2sc(-c3ccccc3)cc2c1=O	x	n	x	x	n	x
CCN(CC(=O)Nc1ccccc1C(F)(F)F)C(=O)CCOc1ccccc1C	n	n	x	n	n	u
O=c1c2ccccc2sn1-c1cc(S(=O)(=O)N2CCOCC2)ccc1N1CCCCC1	x	x	x	x	28µM	x
CCC(=O)NC1CC(=O)N(c2ccc3c(c2)OCCO3)C1 (configuration not stated)	x	n	x	x	n	x
C#CCOCCOCCOCCNc1nc(N2CCN(C(=O)[C@H](CCCCN)n3cc(CCCC)nn3)CC2)nc(N2CCN(C(=O)[C@H](Cc3ccc(O)cc3)n3cc(CCO)nn3)CC2)n1	u	40µM	n	n	n	n
O=C(Oc1cccc(C(=S)N2CCOCC2)c1)c1ccccc1	u	7.1µM	56µM	n	n	n
CCOc1ccccc1-c1ccc(C(=O)O)s1	x	u	n	x	u	x
Clc1ccc(C2Nc3cccc4cccc(c34)N2)cc1	u	35.5µM	u	-55.5	n	n
N=C1/C(=C\c2ccc(-c3cccc(C(=O)O)c3)o2)C(=O)N=C2SC=C(c3ccccc3)N12	u	11µM	n	n	n	n
CCc1nc(C)cn1S(=O)(=O)c1cc(C)c(OC)cc1C	n	50µM	n	n	n	n
CCCCCOCC1CC(C/C(C)=N/NC(N)=S)C(=O)O1 (configuration not stated)	26.7µM	n	44.7µM	n	n	n
COc1ccc2c(c1)c(=O)oc1c(C)c(OCc3ccc(C(=O)O)cc3)ccc12	30µM	u	n	n	n	n
N#CC12CCCCC1CC1CCCCC1(C#N)N2CCO (configuration not stated)	n	n	n	n	n	n
CCCNS(=O)(=O)c1ccc(CCC(=O)N2CCCCC2)cc1	23.8µM	n[12.7 µM]	n	n	u	n
